Laboratory results taken from PubChem BioAssay AID1159580 (chemical genetic matrix, 2015).
About 2,000 (36%) of roughly 5,500 compounds were called active. Roughly 18% stayed inconclusive and do not appear here. No stated cut-off is given here; in the data, active means normalized growth mostly below about 0.91 (no sharp cut-off); inconclusive means no clear call, values can overlap the other calls; inactive means mostly above about 0.92. This is one part of the list.

Assay: chemical genetic growth profiling, strain panel (AID 1159580);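 further: tested at 20 µM; growth read once vehicle control cultures reached saturation at 30 °C; 1 = growth at the plate median or of vehicle wells; lower values mean less growth of the strain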
Settings: growth OD

Measured: normalized growth

CC1(C)C(O)CC(O)C2(C)C1CC(O)C1(C)C2CCC2(C)C(c3ccoc3)OC(=O)C3OC321 (stereo not drawn)
inactive: S. cerevisiae deletion strains, locus YAL021C, strain ccr4, hits give low values 0.989 | S. cerevisiae deletion strains, locus YAL026C, strain drs2, hits give low values 0.983 | S. cerevisiae deletion strains, locus YAL030W, strain snc1, hits give low values 0.998 | S. cerevisiae deletion strains, locus YBL061C, strain skt5, hits give low values 1.01 | S. cerevisiae deletion strains, locus YBR009C, strain hhf1, hits give low values 0.999 | S. cerevisiae deletion strains, locus YBR021W, strain FUR4, hits give low values 0.974 | S. cerevisiae deletion strains, locus YBR023C, strain chs3, hits give low values 0.997 | S. cerevisiae deletion strains, locus YBR171W, strain sec66, hits give low values 0.988 | S. cerevisiae deletion strains, locus YBR229C, strain ROT2, hits give low values 1.01 | S. cerevisiae deletion strains, locus YBR231C, strain swc5, hits give low values 0.999 | S. cerevisiae deletion strains, locus YBR279W, strain paf1, hits give low values 0.992 | S. cerevisiae deletion strains, locus YCL011C, strain gbp2, hits give low values 0.976 | S. cerevisiae deletion strains, locus YCL016C, strain dcc1, hits give low values 0.985 | S. cerevisiae deletion strains, locus YCL029C, strain bik1, hits give low values 1.01 | S. cerevisiae deletion strains, locus YCL061C, strain MRC1, hits give low values 1.01 | S. cerevisiae deletion strains, locus YCL069W, strain vba3, hits give low values 1 | S. cerevisiae deletion strains, locus YCR088W, strain abp1, hits give low values 0.988 | S. cerevisiae deletion strains, locus YDL005C, strain med2, hits give low values 0.974 | S. cerevisiae deletion strains, locus YDL035C, strain GPR1, hits give low values 1.02 | S. cerevisiae deletion strains, locus YDL040C, strain nat1, hits give low values 0.991 | S. cerevisiae deletion strains, locus YDL074C, strain BRE1, hits give low values 0.998 | S. cerevisiae deletion strains, locus YDL101C, strain DUN1, hits give low values 1.02 | S. cerevisiae deletion strains, locus YDL185W, strain tfp1, hits give low values 1.03 | S. cerevisiae deletion strains, locus YDL192W, strain arf1, hits give low values 1.02 | S. cerevisiae deletion strains, locus YDR001C, strain nth1, hits give low values 0.994 | S. cerevisiae deletion strains, locus YDR069C, strain doa4, hits give low values 0.98 | S. cerevisiae deletion strains, locus YDR101C, strain arx1, hits give low values 1.01 | S. cerevisiae deletion strains, locus YDR137W, strain rgp1, hits give low values 0.988 | S. cerevisiae deletion strains, locus YDR150W, strain NUM1, hits give low values 0.998 | S. cerevisiae deletion strains, locus YDR159W, strain sac3, hits give low values 1.01 | S. cerevisiae deletion strains, locus YDR162C, strain NBP2, hits give low values 1.01 | S. cerevisiae deletion strains, locus YDR195W, strain ref2 0.953 | S. cerevisiae deletion strains, locus YDR297W, strain sur2, hits give low values 0.986 | S. cerevisiae deletion strains, locus YDR318W, strain mcm21, hits give low values 1.03 | S. cerevisiae deletion strains, locus YDR334W, strain swr1, hits give low values 0.985 | S. cerevisiae deletion strains, locus YDR335W, strain msn5, hits give low values 0.987 | S. cerevisiae deletion strains, locus YDR388W, hits give low values 1.02 | S. cerevisiae deletion strains, locus YDR392W, strain spt3, hits give low values 1.02 | S. cerevisiae deletion strains, locus YDR502C, strain sam2, hits give low values 1.02 | S. cerevisiae deletion strains, locus YEL003W, strain gim4, hits give low values 1.01 | S. cerevisiae deletion strains, locus YEL037C, strain rad23, hits give low values 0.987 | S. cerevisiae deletion strains, locus YEL061C, strain CIN8 (second series), hits give low values 0.989 | S. cerevisiae deletion strains, locus YEL061C, strain CIN8, hits give low values 0.998 | S. cerevisiae deletion strains, locus YER015W, strain faa2, hits give low values 0.994 | S. cerevisiae deletion strains, locus YER016W, strain bim1, hits give low values 0.999 | S. cerevisiae deletion strains, locus YER110C, hits give low values 1.04 | S. cerevisiae deletion strains, locus YER111C, strain swi4, hits give low values 0.98 | S. cerevisiae deletion strains, locus YER155C, strain BEM2 (second series), hits give low values 1.01 | S. cerevisiae deletion strains, locus YER155C, strain BEM2, hits give low values 0.99 | S. cerevisiae deletion strains, locus YER167W, strain BCK2, hits give low values 1 | S. cerevisiae deletion strains, locus YFR010W, strain ubp6, hits give low values 1.01 | S. cerevisiae deletion strains, locus YGL078C, strain dbp3, hits give low values 1.03 | S. cerevisiae deletion strains, locus YGL086W, strain mad1, hits give low values 1 | S. cerevisiae deletion strains, locus YGL167C, strain pmr1, hits give low values 0.994 | S. cerevisiae deletion strains, locus YGL173C, strain kem1, hits give low values 0.985 | S. cerevisiae deletion strains, locus YGL227W, strain vid30, hits give low values 0.983 | S. cerevisiae deletion strains, locus YGL240W, strain doc1, hits give low values 1.02 | S. cerevisiae deletion strains, locus YGL248W, strain PDE1, hits give low values 1.01 | S. cerevisiae deletion strains, locus YGL253W, strain hxk2, hits give low values 0.962 | S. cerevisiae deletion strains, locus YGR078C, strain PAC10, hits give low values 1.01 | S. cerevisiae deletion strains, locus YGR135W, strain pre9, hits give low values 1.03 | S. cerevisiae deletion strains, locus YGR229C, strain SMI1, hits give low values 1 | S. cerevisiae deletion strains, locus YGR252W, strain gcn5, hits give low values 1.01 | S. cerevisiae deletion strains, locus YHR013C, strain ard1, hits give low values 0.959 | S. cerevisiae deletion strains, locus YHR027C, strain rpn1, hits give low values 1 | S. cerevisiae deletion strains, locus YHR030C, strain SLT2, hits give low values 1.01 | S. cerevisiae deletion strains, locus YHR079C, strain IRE1 (second series), hits give low values 1.02 | S. cerevisiae deletion strains, locus YHR094C, strain hxt1, hits give low values 1.02 | S. cerevisiae deletion strains, locus YHR129C, strain ARP1, hits give low values 0.999 | S. cerevisiae deletion strains, locus YHR142W, strain chs7, hits give low values 0.972 | S. cerevisiae deletion strains, locus YHR200W, strain rpn10, hits give low values 1.01 | S. cerevisiae deletion strains, locus YIL066C, strain RNR3, hits give low values 1.02 | S. cerevisiae deletion strains, locus YIL073C, strain SPO22, hits give low values 1.08 | S. cerevisiae deletion strains, locus YIL125W, strain kgd1, hits give low values 1.01 | S. cerevisiae deletion strains, locus YIR030C, strain dcg1, hits give low values 1.02 | S. cerevisiae deletion strains, locus YJL092W, strain hpr5, hits give low values 0.997 | S. cerevisiae deletion strains, locus YJL095W, strain BCK1 (second series), hits give low values 0.983 | S. cerevisiae deletion strains, locus YJL095W, strain BCK1, hits give low values 1 | S. cerevisiae deletion strains, locus YJL115W, strain asf1, hits give low values 1 | S. cerevisiae deletion strains, locus YJL129C, strain trk1, hits give low values 0.959 | S. cerevisiae deletion strains, locus YJL134W, strain LCB3, hits give low values 0.996 | S. cerevisiae deletion strains, locus YJL154C, strain vps35, hits give low values 0.991 | S. cerevisiae deletion strains, locus YJL164C, strain tpk1, hits give low values 0.989 | S. cerevisiae deletion strains, locus YJL166W, strain qcr8, hits give low values 0.982 | S. cerevisiae deletion strains, locus YJL168C, strain set2, hits give low values 1.01 | S. cerevisiae deletion strains, locus YJL187C, strain SWE1 (second series), hits give low values 1.01 | S. cerevisiae deletion strains, locus YKL009W, strain mrt4, hits give low values 0.962 | S. cerevisiae deletion strains, locus YKL068W, hits give low values 1.01 | S. cerevisiae deletion strains, locus YKL085W, strain MDH1 (second series), hits give low values 1 | S. cerevisiae deletion strains, locus YKL085W, strain MDH1, hits give low values 1 | S. cerevisiae deletion strains, locus YKL160W, strain elf1, hits give low values 0.991 | S. cerevisiae deletion strains, locus YKL190W, strain CNB1, hits give low values 0.996 | S. cerevisiae deletion strains, locus YKR001C, strain vps1, hits give low values 1.01 | S. cerevisiae deletion strains, locus YKR026C, strain gcn3, hits give low values 0.989 | S. cerevisiae deletion strains, locus YKR091W, strain srl3, hits give low values 0.986 | S. cerevisiae deletion strains, locus YLL001W, strain dnm1, hits give low values 0.989 | S. cerevisiae deletion strains, locus YLL026W, hits give low values 1 | S. cerevisiae deletion strains, locus YLL041C, strain sdh2, hits give low values 1 | S. cerevisiae deletion strains, locus YLR027C, strain aat2, hits give low values 0.999 | S. cerevisiae deletion strains, locus YLR039C, strain RIC1, hits give low values 1.06 | S. cerevisiae deletion strains, locus YLR058C, strain SHM2, hits give low values 1.02 | S. cerevisiae deletion strains, locus YLR102C, strain apc9, hits give low values 1.02 | S. cerevisiae deletion strains, locus YLR221C, strain rsa3, hits give low values 0.993 | S. cerevisiae deletion strains, locus YLR258W, strain gsy2, hits give low values 0.994 | S. cerevisiae deletion strains, locus YLR262C, strain YPT6 (second series), hits give low values 0.994 | S. cerevisiae deletion strains, locus YLR262C, strain YPT6, hits give low values 1.07 | S. cerevisiae deletion strains, locus YLR268W, strain sec22, hits give low values 1.01 | S. cerevisiae deletion strains, locus YLR320W, strain mms22, hits give low values 1 | S. cerevisiae deletion strains, locus YLR330W, strain CHS5, hits give low values 1.01 | S. cerevisiae deletion strains, locus YLR342W, strain FKS1, hits give low values 0.999 | S. cerevisiae deletion strains, locus YLR357W, strain rsc2, hits give low values 0.995 | S. cerevisiae deletion strains, locus YLR370C, strain arc18, hits give low values 0.981 | S. cerevisiae deletion strains, locus YLR371W, strain rom2, hits give low values 0.954 | S. cerevisiae deletion strains, locus YLR384C, strain iki3, hits give low values 0.977 | S. cerevisiae deletion strains, locus YLR418C, strain cdc73, hits give low values 1.02 | S. cerevisiae deletion strains, locus YML016C, strain PPZ1, hits give low values 1.01 | S. cerevisiae deletion strains, locus YML032C, strain rad52, hits give low values 1 | S. cerevisiae deletion strains, locus YML120C, strain ndi1, hits give low values 0.991 | S. cerevisiae deletion strains, locus YML124C, strain tub3, hits give low values 1.01 | S. cerevisiae deletion strains, locus YMR058W, strain fet3, hits give low values 0.998 | S. cerevisiae deletion strains, locus YMR078C, strain ctf18, hits give low values 1.03 | S. cerevisiae deletion strains, locus YMR125W, strain sto1, hits give low values 0.98 | S. cerevisiae deletion strains, locus YMR129W, hits give low values 0.989 | S. cerevisiae deletion strains, locus YMR205C, strain PFK2, hits give low values 0.999 | S. cerevisiae deletion strains, locus YMR223W, strain ubp8, hits give low values 1.02 | S. cerevisiae deletion strains, locus YMR231W, strain pep5, hits give low values 0.987 | S. cerevisiae deletion strains, locus YMR307W, strain GAS1, hits give low values 1.02 | S. cerevisiae deletion strains, locus YNL067W, strain RPL9B, hits give low values 1.02 | S. cerevisiae deletion strains, locus YNL071W, strain lat1, hits give low values 0.998 | S. cerevisiae deletion strains, locus YNL128W, strain TEP1, hits give low values 1.02 | S. cerevisiae deletion strains, locus YNL153C, strain GIM3, hits give low values 1.01 | S. cerevisiae deletion strains, locus YNL209W, strain ssb2, hits give low values 1.01 | S. cerevisiae deletion strains, locus YNL233W, strain BNI4, hits give low values 0.995 | S. cerevisiae deletion strains, locus YNL248C, strain rpa49, hits give low values 0.964 | S. cerevisiae deletion strains, locus YNL250W, strain rad50, hits give low values 1.03 | S. cerevisiae deletion strains, locus YNL271C, strain bni1, hits give low values 1.03 | S. cerevisiae deletion strains, locus YNL298W, strain CLA4, hits give low values 1.02 | S. cerevisiae deletion strains, locus YNL307C, strain MCK1, hits give low values 1.03 | S. cerevisiae deletion strains, locus YNL322C, strain KRE1 (second series), hits give low values 0.988 | S. cerevisiae deletion strains, locus YNR049C, strain mso1, hits give low values 0.999 | S. cerevisiae deletion strains, locus YNR052C, strain pop2, hits give low values 1 | S. cerevisiae deletion strains, locus YOL006C, strain TOP1, hits give low values 1.13 | S. cerevisiae deletion strains, locus YOL012C, strain htz1 0.879 | S. cerevisiae deletion strains, locus YOL147C, strain pex11, hits give low values 1.01 | S. cerevisiae deletion strains, locus YOR001W, strain rrp6, hits give low values 1 | S. cerevisiae deletion strains, locus YOR061W, strain CKA2, hits give low values 1.02 | S. cerevisiae deletion strains, locus YOR069W, strain VPS5, hits give low values 1 | S. cerevisiae deletion strains, locus YOR070C, strain gyp1, hits give low values 1 | S. cerevisiae deletion strains, locus YOR080W, strain dia2, hits give low values 0.983 | S. cerevisiae deletion strains, locus YOR083W, strain WHI5, hits give low values 0.994 | S. cerevisiae deletion strains, locus YOR106W, strain vam3, hits give low values 0.996 | S. cerevisiae deletion strains, locus YOR136W, strain idh2, hits give low values 1.03 | S. cerevisiae deletion strains, locus YOR144C, strain elg1, hits give low values 1.02 | S. cerevisiae deletion strains, locus YOR184W, strain ser1, hits give low values 1.03 | S. cerevisiae deletion strains, locus YOR265W, strain rbl2, hits give low values 1 | S. cerevisiae deletion strains, locus YOR270C, strain vph1, hits give low values 0.914 | S. cerevisiae deletion strains, locus YOR290C, strain snf2, hits give low values 0.967 | S. cerevisiae deletion strains, locus YOR316C, strain cot1, hits give low values 1.02 | S. cerevisiae deletion strains, locus YPL051W, strain arl3, hits give low values 1 | S. cerevisiae deletion strains, locus YPL078C, strain atp4, hits give low values 0.986 | S. cerevisiae deletion strains, locus YPL106C, strain sse1, hits give low values 0.988 | S. cerevisiae deletion strains, locus YPL240C, strain hsp82, hits give low values 0.983 | S. cerevisiae deletion strains, locus YPR119W, strain clb2, hits give low values 1.01 | S. cerevisiae deletion strains, locus YPR141C, strain kar3, hits give low values 1.03 | S. cerevisiae deletion strains, locus YPR163C, strain tif3, hits give low values 1.03 | S. cerevisiae deletion strains, locus YPR167C, strain met16, hits give low values 1.02 | S. cerevisiae deletion strains, strain wtn01, hits give low values 1.02 | S. cerevisiae strains, strain wild type, hits give low values 1.02
